Assay results taken from PubChem BioAssay (Tox21).
“And” between values parts separate entries of the source, which are not always exact repeats. Equal entries are not always repeated. The source holds several records for some structures; these can differ, active in one and inactive in another. The source made the active and inactive calls. Where a call stands in place of a potency, no number is given. Unless noted, the call rests on the fitted dose curve; in most records, active means well fitted curve in the direction sought with a large enough effect in the repeat runs; inconclusive means weak or mixed curves; inactive means no such curve, though single readings can be large; an effect the other way counts as inactive or inconclusive.

Key:
[1] = qHTS assay to identify small molecule antagonists of the thyroid receptor (TR) signaling pathway - cell viability counter screen (AID 743064); further: nearly all actives have a fitted effect of over 50% in size; further: potency means the concentration at half of the fitted maximal effect
Procedure, shortened: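 GH3.TRE-Luc rat pituitary cells dosed after 4 hr plating, co-stimulated with T3 at 1 nM final, incubated 23.5 h at 37 C. Viability measured in the same wells by CellTiter-Fluor fluorescence after 30 min further at 37 C.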

[2] = qHTS assay to identify small molecule antagonists of the thyroid receptor (TR) signaling pathway (AID 743065); further: nearly all actives have a fitted effect of over 55% in size; further: potency means the concentration at half of the fitted maximal effect
Procedure, shortened: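 GH3.TRE-Luc rat pituitary cells carrying two TR response elements driving luciferase were plated for 4 h, given compound plus 1 nM T3 (final), and incubated 23.5 h at 37 C. ONE-Glo luminescence measured reporter inhibition; CellTiter-Fluor fluorescence tracked cytotoxicity.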

[3] = test system: thyroid hormone receptor (rat, GH3 cells); test: qHTS assay to identify small molecule agonists of the thyroid receptor (TR) signaling pathway (AID 743066; calls by dose curve)
[4] = biological target: Estrogen receptor (Homo sapiens) (UniProt P03372); test: qHTS assay to identify small molecule antagonists of the estrogen receptor alpha (ER-alpha) signaling pathway (AID 743069; active means well fitted curve in the direction sought with a large enough effect in the signal ratio in the repeat runs, not every such curve was filed as active; inconclusive means weak or mixed curves, or effect the other way; inactive means no such curve, though single readings can be large or run the other way; the % refers to the signal ratio)
Sequence of Estrogen receptor (Homo sapiens) (P03372 whole entry, looked up): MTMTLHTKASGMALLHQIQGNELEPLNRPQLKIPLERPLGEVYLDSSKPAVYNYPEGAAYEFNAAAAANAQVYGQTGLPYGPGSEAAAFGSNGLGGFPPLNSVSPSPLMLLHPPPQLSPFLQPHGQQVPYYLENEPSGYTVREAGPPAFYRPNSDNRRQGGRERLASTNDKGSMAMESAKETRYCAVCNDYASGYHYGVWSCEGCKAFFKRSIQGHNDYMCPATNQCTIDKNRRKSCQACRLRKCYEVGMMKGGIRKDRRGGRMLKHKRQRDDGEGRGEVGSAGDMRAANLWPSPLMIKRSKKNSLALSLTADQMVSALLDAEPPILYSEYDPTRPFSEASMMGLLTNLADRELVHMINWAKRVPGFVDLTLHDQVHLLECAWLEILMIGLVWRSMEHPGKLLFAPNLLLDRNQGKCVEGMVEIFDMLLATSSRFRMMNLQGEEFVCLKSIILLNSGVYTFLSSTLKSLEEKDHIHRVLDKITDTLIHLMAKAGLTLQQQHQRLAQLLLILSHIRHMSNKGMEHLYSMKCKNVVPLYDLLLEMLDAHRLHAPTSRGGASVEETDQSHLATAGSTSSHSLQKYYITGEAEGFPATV
Procedure, shortened: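 HEK293 cells stably carrying an ER-alpha-UAS-bla beta-lactamase reporter were pre-cultured overnight in 2% charcoal-stripped FBS medium. Test compounds in DMSO were added together with 17beta-estradiol for 18 hr at 37C. Read-out was fluorescence after 2 hr with LiveBLAzer B/G FRET substrate at room temperature.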

[5] = qHTS assay to identify small molecule antagonists of the estrogen receptor alpha (ER-alpha) signaling pathway - cell viability counter screen (AID 743074; calls by dose curve; further: nearly all actives have a fitted effect of over 45% in size; further: potency means the concentration at half of the fitted maximal effect)
[6] = biological target: Estrogen receptor (Homo sapiens) (UniProt P03372); test: qHTS assay to identify small molecule agonists of the estrogen receptor alpha (ER-alpha) signaling pathway (AID 743075; calls by dose curve; further: potency means the concentration at half of the fitted maximal effect)
[7] = biological target: Estrogen receptor (Homo sapiens) (UniProt P03372); test: qHTS assay to identify small molecule agonists of the estrogen receptor alpha (ER-alpha) signaling pathway using the BG1 cell line (AID 743079); further: nearly all actives have a fitted effect of over 20% in size; further: potency means the concentration at half of the fitted maximal effect
[8] = qHTS assay to identify small molecule antagonists of the estrogen receptor alpha (ER-alpha) signaling pathway using the BG1 cell line - cell viability counter screen (AID 743081);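 further: compound given together with 17beta-estradiol as the ER stimulus; nearly all actives have a fitted effect of over 45% in size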; further: potency means the concentration at half of the fitted maximal effect
Aromatase (Homo sapiens) = Aromatase (Homo sapiens) (UniProt P11511); test: qHTS assay to identify aromatase inhibitors (AID 743083); further: nearly all actives have a fitted effect of over 55% in size; further: potency means the concentration at half of the fitted maximal effect
Sequence of Aromatase (Homo sapiens) (P11511 whole entry, looked up): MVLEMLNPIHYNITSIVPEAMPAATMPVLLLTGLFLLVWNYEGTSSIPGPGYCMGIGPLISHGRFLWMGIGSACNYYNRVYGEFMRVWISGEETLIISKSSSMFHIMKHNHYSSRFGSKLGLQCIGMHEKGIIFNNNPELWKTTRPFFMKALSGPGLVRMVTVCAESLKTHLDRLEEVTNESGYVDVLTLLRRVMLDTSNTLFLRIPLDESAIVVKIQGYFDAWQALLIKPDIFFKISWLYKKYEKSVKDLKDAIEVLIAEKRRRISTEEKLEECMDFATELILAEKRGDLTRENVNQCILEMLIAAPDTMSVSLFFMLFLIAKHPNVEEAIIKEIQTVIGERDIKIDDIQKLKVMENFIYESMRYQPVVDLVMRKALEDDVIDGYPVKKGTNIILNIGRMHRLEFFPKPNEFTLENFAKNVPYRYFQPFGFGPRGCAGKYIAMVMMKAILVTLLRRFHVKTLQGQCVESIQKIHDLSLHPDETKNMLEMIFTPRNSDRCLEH

[9] = qHTS assay to identify small molecule antagonists of the estrogen receptor alpha (ER-alpha) signaling pathway using the BG1 cell line (AID 743080; calls by dose curve;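 further: BG1 cells stimulated with 17beta-estradiol alongside compound; nearly all actives have a fitted effect of over 25% in size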; further: potency means the concentration at half of the fitted maximal effect)
Procedure, shortened: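 Luciferase inhibition measured with ONE-Glo after 30 min at RT in BG1Luc4E2 cells given test compounds and 17beta-estradiol for 21.5 h at 37 C; CellTiter-Fluor viability read in the same wells beforehand.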

| SMILES | Potency [1] | Potency [2] | Potency [3] | Potency [4] | Potency [5] | Potency [6] | Potency [7] | Potency [8] | Potency (Aromatase (Homo sapiens)) | Potency [9] |
| --- | --- | --- | --- | --- | --- | --- | --- | --- | --- | --- |
| CCC(C)OC(=O)c1ccc(O)cc1 (stereo unspecified) | inactive | inactive | inactive | inactive | inactive | 24.7 µM [inconclusive] (active) and 38.9 µM [inconclusive] (active) | 6.9 µM (active) and 6.11 µM (active) | inactive | inactive |  |
| Cc1cccc([N+](=O)[O-])c1C | inactive | inactive | inactive |  | inactive | inactive | inactive | inactive | inactive | inactive |
| CC1=CC2C3CC(C=C3C)C2C1 (stereo unspecified) | inactive | inactive | inactive |  | inactive | inactive | inactive | inactive | inactive | inactive |
| CC(=O)CC/C=C(\C)CCC=C(C)C | inactive | inactive | inactive |  | inactive | inactive | inactive | inactive | inactive | inactive |
| O=C(O)c1ccccc1Nc1cccc(C(F)(F)F)c1 | inactive | 23.7 µM (active) and 27.3 µM (active) | inactive |  | inactive | inactive | inactive | inactive | inactive | inactive |
| C[C@]12CCC(=O)C=C1CC[C@@H]1[C@@H]2C(=O)C[C@@]2(C)[C@H]1CC[C@]2(O)C(=O)CO | inactive | inactive | inactive |  | inactive | inactive | inactive | inactive | inactive | inactive |
| c1cc(-c2ccncc2)ccn1 | inactive | inactive | inactive | inactive | inactive | inactive | inactive | inactive | inactive |  |
| O=C(c1ccc(OCCN2CCCCC2)cc1)c1c(-c2ccc(O)cc2)sc2cc(O)ccc12 | 6.68 µM (active) and 4.33 µM (active) and 6.11 µM (active) | 6.68 µM (active) and 4.86 µM (active) | inactive |  | 23.9 µM (active) and 49 µM (active) and 54.9 µM (active) |  |  | 8.41 µM (active) and 10.9 µM (active) and 13.7 µM (active) | 11.9 nM (active) and 3.9 nM (active) and 4.3 nM (active) |  |
| CC(C(=O)O)c1cccc(C(=O)c2ccccc2)c1 (stereo unspecified) | inactive | inactive | inactive | inactive | inactive | inactive | inactive | inactive | inactive | inactive |
| CC(C)=CCCC(C)CCO (stereo unspecified) | inactive | inactive | inactive |  | inactive | inactive | inactive | inactive | inactive | inactive |
| O=CCCCC=O | inactive | inactive | inactive | inactive | inactive | inactive | inactive | inactive | inactive |  |
| CC(=O)c1ccccn1 | inactive | inactive | inactive |  | inactive |  |  | inactive | inactive |  |
| Cc1cccc(C(=O)O)c1 | inactive | inactive | inactive | inactive | inactive | inactive | inactive | inactive | inactive | inactive |
| C=C(C)C(=O)OCCOC(=O)C(=C)C | inactive | inactive | inactive | inactive | inactive | inactive | inactive | inactive | inactive | inactive |
| C[Si](C)(C)O[Si](C)(C)C | inactive | inactive | inactive |  | inactive |  |  | inactive | inactive |  |
| O=C(OCc1ccccc1)c1ccccc1O | inactive | inactive | inactive | inactive | inactive | inactive | 24.3 µM (active) | inactive | inactive | inactive |
| OC(CCl)CCl | inactive | inactive | inactive | inactive | inactive | inactive | inactive | inactive | inactive | inactive |
| O=C(COc1ccc(Cl)cc1)N1CCN(Cc2ccc3c(c2)OCO3)CC1 | inactive | inactive | inactive | inactive | inactive and 30.9 µM (active) | inactive |  | inactive | inactive | 61.1 µM (active) |
| O=c1oc(=O)c2cc3c(=O)oc(=O)c3cc12 | inactive | inactive | inactive |  | inactive |  |  | inactive | inactive |  |
| S=C(NC1CCCCC1)NC1CCCCC1 | inactive | inactive | inactive |  | 48.1 µM (active) | inactive |  | inactive |  | 75.5 µM (active) and 54.5 µM (active) |
| c1ccc2sc(SSN3CCOCC3)nc2c1 | 15.3 µM (active) and 24.3 µM (active) | 13.7 µM (active) and 15.4 µM (active) | inactive | inactive | inactive | inactive | inactive | inactive | 5.44 µM (active) | inactive |
